Here are results for 16 molecules from PubChem BioAssay.

Calls of active or inactive are those of the source.

One assay addresses Albumin (Bos taurus) (UniProt P02769). Kind of assay: compounds binding labelled BSA control protein – biochemical, small-molecule microarray, Alexa647 label, 635/667 nm fluorescence, artefact control for SMM control protein annotation, profiling panel (AID 1118).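 Note: score merges 667 nm emission intensity and signal-to-noise per printed compound spot.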 The conditions noted are these: BSA-A647 binding, fluorescence 635 nm, higher = more signal.
Assay [1] is described as follows: probe aXIP binding to arrayed compounds – biochemical, NeuroSMM set, 635/667 nm fluorescence, primary screen (AID 1119).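 Note: probe is the protein aXip251-270 applied at 1 µg/mL to compound-printed slides; binding of probe to printed compounds measured as 667 nm fluorescence plus signal to noise.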 The conditions noted are these: small-molecule microarray, higher = more signal, called active from +8 up or from −8 down.
Assay [2] in a line: probe aNOTCH3 binding on compound microarray – biochemical, small-molecule microarray, 635/667 nm fluorescence, primary screen (AID 1120).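 Note: probe is a biotin-tagged antibody raised against NOTCH3 rather than NOTCH3 protein; score merges spot fluorescence near 667 nm with spot signal to noise.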 The conditions noted are these: higher = more signal.
Assay [3] is described as follows: probe aNOTCH2 binding on compound microarray – biochemical, small-molecule microarray, 635/667 nm fluorescence, primary screen (AID 1121).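 Note: score merges feature fluorescence read at 667 nm with its signal to noise.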 The conditions noted are these: higher = more signal.
Assay [4] addresses Carbonic anhydrase 2 (Homo sapiens) (UniProt P00918). Briefly: compounds binding carbonic anhydrase 2 – biochemical, small-molecule microarray, Alexa647-labelled CAII, profiling panel (AID 1122). The conditions noted are these: CAII-A647 binding fluorescence, higher = more signal.
Assay [5] can be described thus: COS7 lysate on small-molecule microarray, probe aHis, 635 nm (AID 1123).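 Note: z-score combines 667nm fluorescence intensity with signal-to-noise per printed compound spot.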 The conditions noted are these: COS7 cell lysate, fluorescence, higher = more signal.
Assay [6] can be described thus: probe aLAP1 signal on lysate-treated microarray – cell lysate, small-molecule microarray, COS7 lysate, primary screen (AID 1124).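 Note: lysate comes from COS7 cells expressing LAP1 and is applied at 0.3 µg/mL; score merges spot fluorescence near 667 nm with signal-to-noise over triplicate slides.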 The conditions noted are these: probe aLAP1, fluorescence, higher = more signal.
The subject of another assay is Sam68 (KHDRBS1). Kind of assay: compounds binding KHDRBS1 protein – biochemical, small-molecule microarray, 635 nm fluorescence, primary screen (AID 1125).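 Note: score merges 667 nm channel intensity with signal to noise over triplicate slides.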 The conditions noted are these: higher = more signal.
In assay [7] the test system is Chordin-like protein 2 (CHRDL2). Briefly: compounds binding chordin-like 2 – biochemical, small-molecule microarray, 635 nm fluorescence, primary screen (AID 1126).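 Note: printed compound slides probed with Chrdl2 protein at 4 µg/mL for 1 h at 4 C; score merges 667 nm emission intensity with signal to noise over three replicate slides.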 The conditions noted are these: fluorescence 635 nm, higher = more signal.
The target in assay [8] is Concanavalin-A (Canavalia ensiformis) (UniProt P02866). Briefly: compounds binding concanavalin A lectin – biochemical, small-molecule microarray, Alexa647 label, 635 nm, artefact control for SMM control protein annotation, primary screen (AID 1127).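 Note: z combines 667 nm emission intensity with signal-to-noise across three replicate slides.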 The conditions noted are these: ConA-A647 binding fluorescence, higher = more signal.
Concanavalin-A (Canavalia ensiformis), sequence (P02866 whole entry, looked up): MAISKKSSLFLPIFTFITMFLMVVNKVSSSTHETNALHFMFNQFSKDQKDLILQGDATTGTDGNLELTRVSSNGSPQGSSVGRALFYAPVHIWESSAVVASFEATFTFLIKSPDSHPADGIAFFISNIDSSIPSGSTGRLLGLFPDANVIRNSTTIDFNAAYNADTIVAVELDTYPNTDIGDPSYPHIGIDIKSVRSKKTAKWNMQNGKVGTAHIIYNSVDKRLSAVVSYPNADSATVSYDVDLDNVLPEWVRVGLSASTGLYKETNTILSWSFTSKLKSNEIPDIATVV

Albumin (Bos taurus), sequence (P02769 whole entry, looked up): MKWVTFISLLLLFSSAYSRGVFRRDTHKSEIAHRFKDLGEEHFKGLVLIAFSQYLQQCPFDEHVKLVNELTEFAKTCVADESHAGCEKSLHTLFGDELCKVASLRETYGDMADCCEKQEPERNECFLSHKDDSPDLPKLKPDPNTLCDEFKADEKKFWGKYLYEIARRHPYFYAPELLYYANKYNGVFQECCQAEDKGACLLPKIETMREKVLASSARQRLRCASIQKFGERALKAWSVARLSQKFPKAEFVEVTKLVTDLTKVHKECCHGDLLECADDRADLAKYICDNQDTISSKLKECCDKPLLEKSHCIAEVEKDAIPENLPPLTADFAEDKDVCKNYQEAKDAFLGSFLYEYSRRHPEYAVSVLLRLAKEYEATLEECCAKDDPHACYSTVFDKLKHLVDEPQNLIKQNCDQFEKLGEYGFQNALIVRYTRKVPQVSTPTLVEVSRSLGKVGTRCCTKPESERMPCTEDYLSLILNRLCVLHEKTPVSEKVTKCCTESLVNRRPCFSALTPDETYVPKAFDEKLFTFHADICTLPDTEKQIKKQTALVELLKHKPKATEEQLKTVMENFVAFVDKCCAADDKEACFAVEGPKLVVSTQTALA

Consider `C#CCN([C@H](/C=C/C1CC1)[C@@H](O)Cc1ccccc1)[C@@H](Cc1ccccc1)C(=O)OC`, for which the composite z-score with Albumin (Bos taurus) is -0.578; in assay [2] it was 0.15; in assay [3], -0.164; in assay [4], -0.179; in [5], -0.485; in assay [6], -0.454. Further, the composite z-score was 0.0511 in the assay with Sam68 (KHDRBS1), 0.686 in assay [7] and -0.249 in [8]. Besides, the composite Z-score in assay [1] was -0.232 (inactive).
In the case of `CC(C)CNC(=O)[C@@H]1c2ccccc2C(=O)N(Cc2ccccc2)[C@H]1c1ccc(CO)cc1`, the composite z-score with Albumin (Bos taurus) was -0.159; in assay [2], -0.394; in assay [3], -0.122; in assay [4], 0.83; in assay [5], 1.63; in assay [6], 1.35. Moreover, the composite z-score was 0.293 in the assay with Sam68 (KHDRBS1), -1.1 in [7] and -0.102 in [8]. Moreover, the composite Z-score in assay [1] was -0.318 (inactive).
On to `COC(=O)C1=CC(CCCO)=CC(c2ccc(CN3CCCC3)cc2)N(Cc2sc3ccccc3c2Cl)C=C1C(=O)OC` (stereo not given), for which the composite z-score was 1.05 in the assay with Albumin (Bos taurus); 0.734 in [2]; 0.157 in [3]; 0.788 in [4]; 2.95 in assay [5]; 0.926 in assay [6]. Also, the composite z-score with Sam68 (KHDRBS1) came to 1.3; in [7], 0.153; in assay [8], 1.21. Further, the composite Z-score in assay [1] was 3.3 (inactive).
Turning to `NCCCC[C@@H]1NC(=O)[C@H]2C[C@@H](C(=O)O)[C@@H](c3cccc(OCCO)c3)N2C1=O`, the composite z-score in the assay with Albumin (Bos taurus) was 0.294; in [2], 0.526; in [3], -0.0106; in assay [4], 0.396; in [5] it was 2.88; in assay [6] it was 0.521. Also, the figures for the composite z-score (with Sam68 (KHDRBS1); in [7]; in assay [8]) were 1.29, 1.39 and 1.1, respectively. In addition, the composite Z-score in assay [1] is 1.71 (inactive).
Consider `CO[C@H]1O[C@H](CO)[C@@H](OC(=O)Nc2ccc(C(F)(F)F)cc2)[C@H](OC(=O)Nc2ccccc2-c2ccccc2)[C@H]1OC(=O)Nc1ccccc1-c1ccccc1`, for which the composite z-score is -0.792 with Albumin (Bos taurus); 0.144 in [2]; -0.0406 in assay [3]; 0.693 in assay [4]; 2.22 in assay [5]; -0.244 in [6]. Besides, the composite z-score is 1.3 in the assay on Sam68 (KHDRBS1), -0.0407 in assay [7] and 1.2 in assay [8]. Moreover, the composite Z-score in assay [1] is 0.259 (inactive).
For `[N-]=[N+]=Nc1ccccc1[C@@H]1OC(c2ccc(OCCCO)cc2)=N[C@]1(Cc1ccccc1)C(N)=O`, the composite z-score with Albumin (Bos taurus) was 0.503; in assay [2], 0.0694; in assay [3] it was -0.0149; in assay [4] it was 0.724; in [5], 1.07; in [6], -0.247. Besides, the results for the composite z-score (in the assay on Sam68 (KHDRBS1); in [7]; in assay [8]) were 0.495, -0.178 and 0.0171, respectively. Also, in [1], the composite Z-score is -0.0189 (inactive).
Turning to `[N-]=[N+]=NCc1ccccc1C[C@@]1(C(=O)O)N=C(c2ccc(OCCCO)cc2)O[C@@H]1c1ccccc1CN=[N+]=[N-]`, the composite z-score with Albumin (Bos taurus) was 0.516; in [2], 0.244; in [3], -0.0716; in assay [4] it was 0.573; in [5], 0.0091; in assay [6] it was 0.0036. In addition, the values for the composite z-score (in the assay on Sam68 (KHDRBS1); in assay [7]; in assay [8]) were 1.31, -0.0541 and 1.11, respectively. Besides, the composite Z-score in assay [1] was 0.259 (inactive).
On to `CCOC(=O)C1=CCC(c2cc3ccccc3[nH]2)N(S(=O)(=O)c2ccccc2[N+](=O)[O-])C1` (stereo not given), for which the composite z-score with Albumin (Bos taurus) was 0.476; in assay [2] it was 0.051; in assay [3] it was -0.188; in assay [4], 0.674; in assay [5] it was 2.37; in assay [6] it was 0.375. Moreover, the figures for the composite z-score (in the assay on Sam68 (KHDRBS1); in assay [7]; in assay [8]) were 0.644, 0.0846 and 0.558, respectively. The composite Z-score in [1] is 4.63 (inactive).
As for `COc1cc(OC)c(C(O)C2C=CC3C(=O)N(c4ccccc4)C(=O)C3N2Nc2ccccc2F)cc1Br` (stereo not given), the composite z-score was 0.89 with Albumin (Bos taurus); 0.378 in assay [2]; -0.0664 in assay [3]; 0.693 in assay [4]; 2.91 in assay [5]; 0.408 in [6]. Also, the composite z-score in the assay with Sam68 (KHDRBS1) is 1.34; in [7], -0.577; in assay [8], 1.1. Moreover, in assay [1], the composite Z-score was 0.476 (inactive).
For the molecule `CCCCNC(=O)c1ccc(C#C[Si](C)(C)C)c(OC(C)=O)c1`, the composite z-score with Albumin (Bos taurus) is -0.175; in assay [2] it was -0.0328; in assay [3], -0.154; in assay [4] it was -0.14; in assay [5], 0.353; in assay [6], 0.0462. Besides, the composite z-score was 0.469 in the assay with Sam68 (KHDRBS1), 0.782 in [7] and 0.0668 in assay [8]. Further, the composite Z-score in assay [1] was 0.378 (inactive).
For the molecule `COCCOC(=O)N1C(=O)[C@@]2(c3cc(C#CCC(C(=O)OC)C(=O)OC)ccc31)[C@H](C(=O)N1CCCCCCC1)[C@H]1C(=O)O[C@H](c3ccccc3)[C@H](c3ccccc3)N1[C@@H]2c1ccccc1OCCO`, the composite z-score with Albumin (Bos taurus) was found to be 0.847; in assay [2], 1.91; in assay [3], 0.689; in assay [4], 0.761; in assay [5], 3.14; in [6], 1.16. The figures for the composite z-score (in the assay on Sam68 (KHDRBS1); in [7]; in assay [8]) were 1.29, 1.44 and 1.06, respectively. Moreover, the composite Z-score in assay [1] was 0.269 (inactive).
Consider `CC(C)=CCN(C(=O)C#Cc1ccccc1)[C@H](CO)c1ccccc1`, for which the composite z-score was -0.105 in the assay with Albumin (Bos taurus); 0.0259 in assay [2]; -0.0883 in assay [3]; -0.0216 in assay [4]; 0.506 in [5]; 0.0602 in assay [6]. Besides, the results for the composite z-score (with Sam68 (KHDRBS1); in assay [7]; in assay [8]) were 0.798, 0.902 and 0.101, respectively. In addition, the composite Z-score in assay [1] is -0.0102 (inactive).
Take `CC(=O)c1ccc(C(O)C2C=CC3C(=O)N(C)C(=O)C3N2NC(=O)OC(C)(C)C)cc1` (stereo not given): the composite z-score with Albumin (Bos taurus) worked out at 1; in assay [2], 0.103; in assay [3] it was 0.119; in [4], 0.885; in assay [5] it was 2.61; in assay [6], 0.366. For the same molecule, the results for the composite z-score (in the assay with Sam68 (KHDRBS1); in assay [7]; in assay [8]) were 1.29, -0.971 and 1.17, respectively. In [1], the composite Z-score was -0.331 (inactive).
With `CO[C@H]1O[C@H](CO)[C@@H](OC(=O)Nc2ccc3c(c2)OCO3)[C@@H]2OC(=O)[C@@H](Cc3ccccc3)C/C=C/C[C@H](Cc3ccccc3)C(=O)O[C@@H]12`, the composite z-score with Albumin (Bos taurus) is -0.052; in [2] it was 0.274; in assay [3] it was 0.0318; in assay [4] it was 0.552; in assay [5] it was 0.859; in assay [6], 0.48. In addition, the composite z-score with Sam68 (KHDRBS1) amounted to 0.943; in [7], 0.455; in assay [8], 0.921. Besides, in assay [1], the composite Z-score is 0.883 (inactive).
Take `CCCCC(O)C1C=CC2C(=O)NC(=O)C2N1Nc1ccccn1` (stereo not given): the composite z-score with Albumin (Bos taurus) is 0.082; in assay [2], -0.155; in assay [3], 0.0377; in assay [4] it was 0.885; in assay [5], -0.234; in assay [6] it was 0.386. Moreover, the composite z-score in the assay on Sam68 (KHDRBS1) is -1.01; in assay [7], -0.0858; in assay [8], 0.344. The composite Z-score in assay [1] is 0.0557 (inactive).
Regarding `C=CC[C@]1(C(=O)NCCCOC)N=C(c2ccc(OCCCO)cc2)O[C@H]1c1ccccc1`, the composite z-score with Albumin (Bos taurus) is 0.812; in assay [2] it was 0.0522; in assay [3] it was -0.131; in assay [4], 0.783; in assay [5], 2.66; in [6], 0.648. In addition, the composite z-score in the assay with Sam68 (KHDRBS1) is 1.07; in assay [7], -1.08; in [8] it was 0.335. Further, in assay [1], the composite Z-score was -0.397 (inactive).
